# Reference: PubChem BioAssay (NCATS)
# Records with an inconclusive call do not appear. Entries that show only a call come without a potency. Values without a mark were called inactive. The source made the active and inactive calls. Calls come from the whole dose curve; as a rule, active = well fitted inhibition curve with a large enough effect; inconclusive = small, poorly fitted or top-dose-only effect; inactive = flat fitted curve, though single readings scatter.
# Legend:
# [1] = qHTS profiling for inhibitors of Plasmodium falciparum proliferation (AID 504749); note: nearly all actives have a fitted effect of over 60% in size; settings: P. falciparum in erythrocytes, SYBR Green DNA, 72 h
# In short: (§1)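 Readout was DNA-dye fluorescence from lysed cultures, ex 485/em 535 nm. Parasitized red cells had grown 72 h with compound; data scaled between 0.29 uM artemisinin and DMSO wells and corrected using vehicle-only plates.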
# 3D7 = test: as above; settings: P. falciparum in erythrocytes, SYBR Green DNA, 72 h; series mostly up to 28.7 µM
# In short: as §1
# 7G8 = test: as above; settings: P. falciparum in erythrocytes, SYBR Green DNA, 72 h; series mostly up to 28.7 µM
# In short: as §1
# AA1029 = test: as above; settings: P. falciparum in erythrocytes, SYBR Green DNA, 72 h; series mostly up to 28.7 µM
# In short: as §1
# AS120 = test: as above; settings: P. falciparum in erythrocytes, SYBR Green DNA, 72 h; series mostly up to 28.7 µM
# In short: as §1
# ATS189 = test: as above; settings: P. falciparum in erythrocytes, SYBR Green DNA, 72 h; series mostly up to 28.7 µM
# In short: as §1
# ATS95 = test: as above; settings: P. falciparum in erythrocytes, SYBR Green DNA, 72 h; series mostly up to 28.7 µM
# In short: as §1
# C2A = test: as above; settings: P. falciparum in erythrocytes, SYBR Green DNA, 72 h; series mostly up to 28.7 µM
# In short: as §1
# CP185 = test: as above; settings: P. falciparum in erythrocytes, SYBR Green DNA, 72 h; series mostly up to 28.7 µM
# In short: as §1
# CP191 = test: as above; settings: P. falciparum in erythrocytes, SYBR Green DNA, 72 h; series mostly up to 28.7 µM
# In short: as §1
# CP192 = test: as above; settings: P. falciparum in erythrocytes, SYBR Green DNA, 72 h; series mostly up to 28.7 µM
# In short: as §1
# CP194 = test: as above; settings: P. falciparum in erythrocytes, SYBR Green DNA, 72 h; series mostly up to 28.7 µM
# In short: as §1
# [2] = at 28.7 µM (top of the series), parasite line A
# [3] = at 28.7 µM (top of the series), parasite line B
# Potency is the fitted concentration of half-maximal effect.
Compound,"activity, negative = inhibition [1, 2]","activity, negative = inhibition [1, 3]",Potency (3D7),Potency (7G8),Potency (AA1029),Potency (AS120),Potency (ATS189),Potency (ATS95),Potency (C2A),Potency (CP185),Potency (CP191),Potency (CP192),Potency (CP194),"activity, negative = inhibition ([1]; at 12.8 µM (top of the series), parasite line A)","activity, negative = inhibition ([1]; at 12.8 µM (top of the series), parasite line B)"
Cc1ncc(C[n+]2csc(CCOP(=O)(O)OP(=O)(O)O)c2C)c(N)n1,-0.174%,5.83%,inactive,inactive,inactive,inactive,inactive,inactive,inactive,inactive,inactive,inactive,inactive,–,–
O=C(O)COc1ccccc1/C=N/NC(=O)c1ccncc1,7.51%,0.92%,inactive,inactive,inactive,inactive,inactive,inactive,inactive,inactive,inactive,inactive,inactive,–,–
CS(=O)(=O)OCC(O)C(O)COS(C)(=O)=O (configuration not stated),-4.77%,-5.43%,inactive,inactive,inactive,inactive,inactive,inactive,inactive,inactive,inactive,inactive,inactive,–,–
FCOC(C(F)(F)F)C(F)(F)F,11.2%,-2.57%,inactive,inactive,inactive,inactive,inactive,inactive,inactive,inactive,inactive,inactive,inactive,–,–
CCCCCCOC(=O)c1cccnc1,6.05%,-29.8%,inactive,inactive,inactive,inactive,inactive,inactive,inactive,inactive,inactive,inactive,inactive,–,–
CC(C)(Oc1ccc(C2CCCc3ccccc32)cc1)C(=O)O (configuration not stated),0.13%,7.8%,inactive,inactive,inactive,inactive,inactive,inactive,inactive,inactive,inactive,inactive,inactive,–,–
CC1CC(OC(=O)C(O)c2ccccc2)CC(C)(C)C1 (configuration not stated),-16%,-1.53%,inactive,inactive,inactive,inactive,inactive,inactive,inactive,inactive,inactive,–,inactive,–,–
CC(=O)Nc1ccc(OC(C)=O)cc1,10.5%,11.7%,inactive,inactive,inactive,inactive,inactive,inactive,inactive,inactive,inactive,inactive,inactive,–,–
CCC(C(=O)NC(N)=O)c1ccccc1 (configuration not stated),-3.47%,11.3%,inactive,inactive,inactive,inactive,inactive,inactive,inactive,inactive,inactive,inactive,inactive,–,–
CCN(CC)CCOC(=O)c1cccnc1,-11.6%,-3.84%,inactive,inactive,inactive,inactive,inactive,–,inactive,inactive,–,inactive,inactive,–,–
CC(C)(CO)[C@@H](O)C(=O)NCCC(=O)NCCSSCCNC(=O)CCNC(=O)[C@H](O)C(C)(C)CO,-1%,-2.45%,inactive,inactive,inactive,inactive,inactive,inactive,inactive,inactive,inactive,inactive,inactive,–,–
NC(=O)[C@@H]1CCCN1C(=O)[C@H](Cc1cnc[nH]1)NC(=O)[C@@H]1CCC(=O)N1,0.117%,4.94%,inactive,–,inactive,inactive,inactive,inactive,inactive,inactive,inactive,inactive,inactive,–,–
[O]=[Bi][O]C(=O)[O][Bi]=[O],3.84%,-1.66%,inactive,10 µM (active),inactive,inactive,inactive,inactive,inactive,inactive,inactive,inactive,inactive,–,–
CC(C)C1=CC2=CC[C@@H]3[C@](C)(CCC[C@@]3(C)C(=O)O)[C@H]2CC1,-4.25%,-11.9%,inactive,–,inactive,inactive,inactive,inactive,inactive,inactive,inactive,–,–,–,–
Cc1ccc(S(=O)(=O)O)cc1C,8.18%,4.98%,inactive,inactive,inactive,inactive,inactive,–,inactive,inactive,inactive,inactive,inactive,–,–
O=P(O)(O)OC[C@H](O)CO,-1.1%,9.77%,inactive,inactive,inactive,inactive,inactive,inactive,inactive,inactive,inactive,inactive,inactive,–,–
C/C=C/C=C/C(=O)O,-0.87%,-21%,inactive,inactive,inactive,inactive,inactive,–,inactive,inactive,inactive,inactive,–,–,–
O=C(O)c1ccc(NC(=O)[C@H](Cc2ccc(O)cc2)NC(=O)c2ccccc2)cc1,3.76%,5.17%,inactive,inactive,inactive,inactive,inactive,inactive,inactive,inactive,inactive,inactive,inactive,–,–
COc1ccc(/C=C/C(=O)O)cc1,8.39%,-2.19%,inactive,inactive,inactive,inactive,inactive,–,inactive,inactive,inactive,inactive,inactive,–,–
O=C(O)Cc1cc(I)c(Oc2ccc(O)c(I)c2)c(I)c1,–,–,inactive,inactive,inactive,inactive,inactive,inactive,inactive,inactive,inactive,inactive,inactive,1.81%,6.07%
Cc1cc(C(=O)NCCc2ccc(S(=O)(=O)NC(=O)NN3CCCCCC3)cc2)no1,7.09%,6.94%,inactive,inactive,inactive,inactive,inactive,inactive,inactive,inactive,inactive,inactive,inactive,–,–
CCCCCCCCCCCCCC(=O)OCC(COP(=O)([O-])OCC[N+](C)(C)C)OC(=O)CCCCCCCCCCCCC (configuration not stated),4.09%,-2.15%,inactive,inactive,inactive,inactive,inactive,inactive,inactive,inactive,inactive,inactive,inactive,–,–
Oc1cc(O)cc(O)c1,0.686%,-2.93%,inactive,inactive,inactive,inactive,inactive,inactive,inactive,inactive,inactive,inactive,inactive,–,–
O=C(O[C@H]1CN2CCC1CC2)N1CCc2ccccc2[C@@H]1c1ccccc1,-23.3%,-19.3%,inactive,5.62 µM (active),–,inactive,inactive,inactive,–,inactive,–,inactive,–,–,–
N#Cc1ccc2c(c1)N(CCCN1CCC(O)CC1)c1ccccc1S2,-11.2%,-26.8%,inactive,12.6 µM (active),11.2 µM (active),–,–,–,inactive,–,–,inactive,–,–,–
CCOC(=O)C1=C(COCCN)NC(C)=C(C(=O)OC)C1c1ccccc1Cl (configuration not stated),-0.523%,-8.98%,inactive,11.2 µM (active),inactive,inactive,–,inactive,inactive,inactive,inactive,inactive,–,–,–
CC1(O)CCC(C(C)(C)O)CC1 (configuration not stated),-2.29%,4.1%,inactive,inactive,inactive,inactive,inactive,inactive,inactive,inactive,inactive,inactive,inactive,–,–
O=[N+]([O-])c1c(Cl)cccc1-c1c[nH]cc1Cl,-12.9%,-18.4%,inactive,–,inactive,inactive,inactive,inactive,inactive,inactive,inactive,inactive,inactive,–,–
Cc1cccc(C)c1NC(=O)NC1=CCCN1C,5.4%,1.38%,inactive,inactive,inactive,–,inactive,inactive,inactive,inactive,inactive,inactive,inactive,–,–
